# Rows were chosen to be rich in hits. Some 3% of all compounds tested hit in one or more screens of this group.
# SARS PLP yeast: blocks SARS-CoV papain-like protease in a yeast assay | 330,000 tested, 0.19% active | Potency, µM (doses to about 32.9 µM), inactives show at the highest dose activity, positive = growth rescue, actives largely listed as activators | S. cerevisiae expressing SARS-CoV PLpro, growth rescue; calls by dose curve; further: 0% is about no effect; nearly all actives have a fitted effect of over 55% in size
# Sm TGR inh: inhibitors of Schistosoma mansoni thioredoxin glutathione reductase. Q962Y6. purified TGR, DTNB reduction, TNB absorbance 405 nm. Potency, µM (top dose mostly 114 µM), inactives show at the top dose activity change, negative = inhibition, usual class: inhibitors. 360,000 tested, 3% active; active means well fitted inhibition curve with a large enough effect; inconclusive means small, poorly fitted or top-dose-only effect; inactive means no such curve, though single readings can be large or run the other way; further: on the % scale 0 is the no-effect control and ±100 the full control effect; nearly all actives have a fitted effect of over 60% in size
#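 First, TGR (20 nM dispensed) and NADPH were mixed with compound. Second, a 15 min room-temperature incubation followed. Third, further NADPH and then DTNB were added to start the reaction. Finally, TNB absorbance was monitored kinetically.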
# An asterisk follows results filed as active; ? = inconclusive; . = no result given; [ ] = remark or other dose. Potency means the concentration at half of the fitted maximal effect.
SMILES,SARS PLP yeast,Sm TGR inh
Cc1cc(N2C(=O)C(=O)/C(=C(/O)c3ccccc3)C2c2cccs2)no1 (centres undefined),1%,40µM*
C[n+]1ccc(/C=N/Nc2nc(Cl)c(C#N)c(Cl)c2Cl)cc1,-6%,11µM*
O=C(CN1C(=O)/C(=C\c2ccco2)SC1=S)Nc1ccc(O)cc1C(=O)O,0%,25µM*
CN(C)S(=O)(=O)c1ccccc1C#N,4%,0%
Cc1ccc(N2C(=O)CC(Sc3ccccc3C(=O)O)C2=O)cc1C (centres undefined),-5%,4µM*
CN1C2C=C3C(C#N)=C(N)C(C#N)(C#N)C(c4ccc(Br)cc4)C3C1CC2 (centres undefined),4%,-23%
COC(=O)c1nn(-c2ccc(OC)cc2)c(=O)cc1O,1%,1%
Cc1ccc(-c2nc(CS(=O)CC(=O)N3CCN(c4ccc(F)cc4)CC3)c(C)o2)cc1 (centres undefined),8%,-32%
Cc1ccc(S(=O)(=O)NCCSc2nnnn2-c2ccc(C(N)=O)cc2)cc1,-1%,-3%
CCC(=O)Nc1nnc2n1CCS2,.,0%
COc1ccc(C(=O)C(Cc2ccccc2)N(C)C)cc1 (centres undefined),2%,-20%
O=C(CCc1nnc(Cc2ccc3c(c2)OCO3)o1)NC(c1ccccn1)C(F)(F)F (centres undefined),-1%,32µM*
CCOc1ccc(N2C(=O)/C(=C/c3ccccc3OCC(=O)OC)N(CC(=O)OC)C2=S)cc1,-1%,.
CNS(=O)(=O)c1ccc2nc(NC(=O)/C=C/c3ccco3)sc2c1,-6%,22µM*
Cc1cc(C)nc(-n2nc(C)c3c2N(Cc2ccccc2)C(=O)CC3c2ccc(Cl)cc2)n1 (centres undefined),.,-2%
CCc1cccc(NC(=O)CSc2ncc3c(n2)-c2ccccc2N(CC)S3(=O)=O)c1,.,3%
Cc1ccc(/C=C2/SC(=S)N(C3CCCCC3)C2=O)o1,0%,45µM*
CCN1C(=O)c2ccccc2S(=O)c2ccc(C(=O)N3CCN(c4cc(Cl)ccc4C)CC3)cc21 (centres undefined),.,-5%
COc1cc(/C=C/C(=O)OCC(=O)Nc2oc(C)c3c(C)n[nH]c(=O)c23)ccc1OC(F)F,8%,22µM*
COc1ccc(NC(=O)[C@H]2O[C@@H]3OC(C)(C)O[C@@H]3[C@H]3OC(C)(C)O[C@H]32)c(OC)c1,.,0%
COc1ccc(NC(=O)C(NS(=O)(=O)c2cccc3nsnc23)C(C)C)cc1 (centres undefined),.,-9%
S=C(NCc1ccccc1)Nc1ccncc1,-3%,-48%
COc1ccccc1N1C(=O)CC(Sc2n[nH]c(-c3cccc(C)c3)n2)C1=O (centres undefined),-83%,0.63µM*
CC(C)C(C(=O)NCc1ccco1)N(C(=O)CNS(=O)(=O)c1ccccc1)C1CCCC1 (centres undefined),3%,-32%
Cc1ccc(C(=O)N2c3ccc(C)cc3C(C)(c3ccccc3)CC2(C)C)cc1 (centres undefined),.,0%
SMILES,SARS PLP yeast,Sm TGR inh
COc1ccc(N2CCN(C(=O)Cn3c(-c4cccs4)cc4ccccc43)CC2)cc1,.,1%
CCc1ccccc1NC(=O)NC(CC)Cn1nnc2ccccc2c1=O (centres undefined),.,1%
CCOC(=O)c1ccc(NC(=O)Cn2nc(SC)c(S(=O)(=O)c3ccc(Cl)cc3)c2N)cc1,.,8%
CC(C)c1c(O)nc(SCCN(C)C)[nH]c1=O,5%,18%[11.4 µM]
CS(=O)(=O)c1nc(S(=O)(=O)c2ccc(Cl)cc2)c(N2CCC(C(N)=O)CC2)s1,-1%,11µM*
CCOc1ccc(NC(=O)c2nn(C)c(C(=O)Nc3ccc(OCC)cc3)c2[N+](=O)[O-])cc1,3%,-11%
O=C1c2ccccc2C(=O)N1CCc1nc2ccccc2c(=O)n1Cc1ccco1,6%,35µM*
O=C1NC(=O)/C(=C/c2ccc(N3CCOCC3)o2)N1,0%,11µM*
O=[N+]([O-])c1c(Nc2ccc(O)cc2)cc(Cl)c2nonc12,-10%,0.32µM*
C/C(=N\Nc1cc(N2CCOCC2)ncn1)c1ccccc1,-7%,-21%
O=C(NCC1(c2ccccc2)CCCC1)c1ccco1,-1%,14%
Cc1ccc(S(=O)(=O)NCC(=O)OCc2csc(-c3ccccc3)n2)cc1,-6%,-19%
COc1cccc(NC(=O)Nc2cccc(C(=O)O)c2)c1,-1%,-1%
COC(=O)CN1C(=S)N(c2ccc(OC)cc2)C(=O)/C1=C/c1cccs1,-13%,-15%
O=S(=O)(Nc1ccc(S(=O)(=O)N2CCCCCC2)cc1)c1cccs1,11%,-5%
Oc1ccc2ccccc2c1C=NC12CN3CCN(CN(C3)C1)C2,-7%,45µM*
O=C(OCc1nc2ccc(Cl)cc2n1CCO)c1ccccc1,16%,18µM*
CCOC(=O)COn1c(=O)c(-c2ccc(Br)cc2)[n+]([O-])c2ccccc21,1%,-15%
O=C1CS/C(=N\N=C\c2ccco2)N1c1ccccc1,-1%,14µM*
CCOC(=O)C1CCCN(C(=O)c2ccc3c(c2)N(Cc2ccccc2F)C(=O)c2ccccc2S3=O)C1 (centres undefined),.,-2%
COCc1ccc(C(=O)Nc2ccccc2C(=O)NCc2cccnc2)cc1,9%,-2%
COc1cccc(-c2c(NC(=O)c3ccco3)oc3ccc(Cl)cc3c2=O)c1,-10%,-26%
COc1ccc(C(=O)CCC(=O)Nc2ccc(N3CCCCC3)cc2)cc1OC,-1%,-20%
Cc1ccc(C2Nc3cccc4cccc(c34)N2)s1,-15%,18µM*
O=c1c2c3c(sc2[nH]c(=S)n1Cc1ccco1)CCC3,-1%,14µM*
SMILES,SARS PLP yeast,Sm TGR inh
CCOc1cccc(C(=O)Nc2nnc(-c3ccco3)s2)c1,6%,?
CC(=O)Nc1ccc(N(C(=O)CNC(=O)c2ccco2)C(C(=O)NCc2ccco2)c2ccccc2)cc1 (centres undefined),3%,3%
Cc1cc(C)c(C)c(S(=O)(=O)ON2C(=O)c3ccccc3C2=O)c1C,-6%,1.4µM*
Cc1oc(-c2ccccc2)cc1C(N)=O,-5%,1%
N#CCN1CCN(CC(=O)c2ccc(Br)cc2)CC1,0%,11µM*
Cn1c(=O)[nH]c(=O)c2c1nc(N1CCNCC1)n2Cc1ccccc1,-16%,?
O=C(CC(NC(=O)c1ccccc1)c1ccccc1)NCc1ccccc1 (centres undefined),-1%,.
CN(Cc1ccccc1)C1CC(=O)N(c2ccc(C(=O)O)cc2)C1=O (centres undefined),1%,20µM*
O=C(NCc1ccc(Cl)cc1)C(=O)Nc1ccc(Br)cc1,.,0%
COc1ccc(NC(=O)CC(C(=O)O)C(C)c2ccccc2)cc1 (centres undefined),2%,5%
CCOc1ccccc1/C=N/NC(=O)c1cccc(S(=O)(=O)N(CC)CC)c1,0%,-1%
COc1cccc(N2CCN(c3ncnc4onc(-c5ccc(Cl)cc5)c34)CC2)c1,.,12%
CC[n+]1c(/C=C2\C=C(C)CC(C)(C)C2)sc2ccccc21,1%,14µM*
O=C(c1cccc(F)c1)N1CCN(Cc2ccco2)CC1,1%,-27%
Cc1ccc(CNC(=O)Cn2cc(S(=O)(=O)Cc3ccccc3F)c3ccccc32)cc1,.,-1%
O=C(NCCc1csc(-c2ccc(F)cc2)n1)C(=O)Nc1ccc(Cl)cc1,.,-1%
COc1ccc(OC)c(NS(=O)(=O)c2cc3c(cc2Cl)N(C(C)=O)CCO3)c1,.,2.5µM*
Oc1cccc(C2c3[nH]c4ccccc4c3CCN2Cc2ccc3c(c2)CCO3)c1 (centres undefined),-1%,-2%[57.1 µM]
Cc1cc(C)c(S(=O)(=O)ON2C(=O)c3ccccc3C2=O)cc1C,-6%,0.89µM*
O=c1oc2ccccc2n1CCCOc1ccccc1Cl,.,-2%

# Screens (PubChem BioAssay)
